# Measured values as given in ChEMBL document CHEMBL4513216, “Probing the Open Global Health Chemical Diversity Library for Multistage-Active Starting Points for Next-Generation Antimalarials” (ACS Infect Dis, 2020).
# Among all 69,000 compounds or so, about 8,600 (12%) showed an effect of 50% or more. Only a selection was taken, and strong results are over-represented in it overall.
# Tested on: Plasmodium berghei
# Assay: Screen against P. berghei liver stage (PbLuc), transformed with Luciferase, at 10uM
# Assay type: functional, HepG2
# Conditions: tested at 10 uM
row,Structure (SMILES),INHIBITION [%]
1,COCCNC(=O)CCn1ncc2c(Cl)cccc21,55.7
2,CN1CCCc2cc(CNC(=O)c3cccnc3O)ccc21,-18.8
3,CC(C)(C)c1ncc(C(=O)NCCNC(=O)c2ccc(O)cc2)s1,29.2
4,CCc1ncc(C(=O)N2C[C@@H](C)O[C@@H](C)C2)cn1,24.8
5,CN1CCN(c2ccccc2CNC(=O)Cc2cccc(F)c2)CC1,30.3
6,CN(C)CCn1c(=O)oc2ccc(NC(=O)CSc3ccccc3)cc21,24.3
7,CCOC(=O)N1CCN(C(=O)CCn2cccc2)CC1,35
8,c1cc(CN2C[C@@H]3OCCN(CCN4CCCC4)[C@@H]3C2)cs1,11.3
9,CN(Cc1ccco1)C(=O)CN1CCCCC1Cn1cncn1 (configuration not stated),7.67
10,Cc1oncc1C(=O)NCc1cc(=O)n2c(n1)CN(C)CCC2,16.5
11,CNS(=O)(=O)c1ccc(CN2CCCC2c2ccc(F)cc2)cc1 (configuration not stated),51.3
12,Cn1ncc2c1CCCC2NCc1ccc(Br)s1 (configuration not stated),35.3
13,COc1ccc2c(c1)CC(NCc1cccc(CO)c1)CC2 (configuration not stated),47.1
14,OC1(CN2CCC(Cc3ncccn3)CC2)CCCCC1,14.6
15,CSCCC(=O)N1CCCC1c1nnc2n1CCCCC2 (configuration not stated),54.3
16,Cc1nonc1OCCNC(=O)CCCc1ccc(Cl)cc1,57.8
17,COCc1ccccc1NC(=O)c1ccoc1,-80.7
18,CC(=O)Nc1nc2c(s1)C1(CCCC1)Nc1ccccc1S2,41.2
19,COCCCS(=O)(=O)N1CCN(Cc2cccn2C)CC1,51.1
20,CCOCC1CN(Cc2cnn(C)c2)Cc2nn(CC3CC3)cc21 (configuration not stated),67.2
21,COc1ccc(Nc2nc3c(C)nn(C)c3c(=O)n2C)cc1,9.04
22,Cc1ccccc1CSc1nc(N)cc(N2CCOCC(CO)C2)n1 (configuration not stated),46.6
23,CCS(=O)(=O)N1CCN(C(C)(C)CO)CC1,11
24,Cc1ccc2c(c1)C1(CCNCC1)CC2NC(C)C (configuration not stated),-22.7
25,Nc1nccc(N2CCCC(CO)(CCOc3ccccc3)C2)n1 (configuration not stated),86.8
26,Cn1cnc2c1CCN(CCCS(=O)(=O)c1ccccc1)C2,-1.14

row,Structure (SMILES),INHIBITION [%]
1,CCc1nnc(CN(CC)C(=O)C2CC(=O)N(C3CCCC3)C2)o1 (configuration not stated),43.2
2,CC1(C2CCN(CC(N)=O)CC2)CN(Cc2ccccc2)C(=O)CO1 (configuration not stated),0.301
3,COc1ncc(CN2CCCC2c2[nH]ncc2C(=O)N(C)C)cn1 (configuration not stated),3.48
4,O=C(N1CCCC1)N1CCN(CC2CC2)c2ncccc2C1,20.5
5,Cc1nc(CN2CCN(Cc3nccn3C)CC2)no1,33.7
6,CC(C)CN1CCc2[nH]cnc2C12CCN(C(=O)c1ccnn1C)CC2,65.8
7,Cc1occc1C(=O)N1C[C@@H]2OCCN(CCN3CCCC3)[C@@H]2C1,66
8,CC1COCCN1c1ncnc2sccc12 (configuration not stated),49.1
9,O=C(c1cscn1)N1CCC(O)(Cn2ccc3ccncc32)CC1,17.1
10,Cc1ccc(CN2CCC3(CC(C(=O)NCC4CC4)=NO3)C2)s1 (configuration not stated),-117
11,COc1cccc(Nc2nc(C3CCNCC3)c3sc(C)c(C)n23)c1,23.12
12,O=C(Nc1cccnc1)NC1(c2cccc(F)c2)CC1,-2.39
13,Cc1nnc(CN(C)CC(=O)NC(C)(C)c2ccc(F)cc2)n1C,10.1
14,Cc1nc(CN2C[C@@H]3CN(C(=O)C4CC4)C[C@@H]3C2=O)cs1,42.6
15,C[S+]([O-])CCNC(=O)N1CCSC(C)(C)C1 (configuration not stated),25.4
16,CCn1cnnc1C1CCN(C(=O)c2ccnc(N(C)C)c2)CC1,31.6
17,COc1cccc(Cl)c1C(C(=O)O)N(C)Cc1c(C)n[nH]c1C (configuration not stated),57.6
18,Cc1nc2cc(O)nn2c(C)c1CCC(=O)NCCc1nccn1C,30.6
19,CC(C)OCCCN(Cc1ccncc1)Cc1cc(F)cc(F)c1,-26.2
20,COc1cc(-n2cccc2)c(Cl)cc1C(=O)NS(C)(=O)=O,23.7
21,CS(=O)(=O)N1CCN(Cc2ccc(F)cc2Br)CC1,35.4
22,Cc1noc(C)c1CN1CCC2(CC1)CC(Oc1cccnc1)C2,30.5
23,CCc1cc(NCCCC2CCOC2)n2nccc2n1 (configuration not stated),48.1
24,COc1cccc2sc(N3CCN(C(=O)c4cc(C)on4)CC3)nc12,17.1
25,CC1c2ncc(COCC3CC3)n2CCN1C (configuration not stated),21.7
26,COc1cccc(OCC2CCCN(C(C)=O)C2)c1 (configuration not stated),-20.9

row,Structure (SMILES),INHIBITION [%]
1,CCOc1cc(CN(C)CC(C)(C)O)ccc1OC(F)F,-2.13
2,COCCC(=O)N1CCCC1c1csc(Nc2ccccn2)n1 (configuration not stated),30.8
3,CCCNCc1ccc(-c2ccnc3[nH]ccc23)cc1,78.8
4,Cc1cc2ccccc2n1CCC(=O)NCCS(C)(=O)=O,0.426
5,Cc1cnn(CCC(=O)N2CCN(c3nccs3)CC2)c1,23.5
6,O=C(NCc1ccc(C(=O)N2CCCC2)cc1)c1cn2c(n1)CNCC2,16.1
7,CC1CN(C)c2ccccc2CN1C(=O)c1cscn1 (configuration not stated),-4.15
8,NCC1[C@H]2CN(Cc3cccc(Cl)c3)C[C@@H]12 (some centres not stated),13.7
9,CN(CC(N)=O)Cc1csc(-c2ccc(F)cc2)n1,-0.991
10,O=C(CCN1CCCCO1)NC1CCCN(CC2CCCCC2)C1 (configuration not stated),11.2
11,CC[C@@H](c1ccccc1)n1c(CN)n[nH]c1=O,4.48
12,CC(C)Oc1ncnc2c1CCN(Cc1ccc(F)cc1)CC2,60.3
13,Cc1cc(NCCOCCS(C)(=O)=O)nc2ccccc12,46.6
14,COc1ccnc(N2CCC(=O)N(CC3CC3)C(C(C)C)C2)n1 (configuration not stated),50.3
15,CCc1cc(NCCCNS(C)(=O)=O)nc(-c2ccncc2)n1,15.2
16,COC(=O)c1ccc(N2CCN(C(=O)c3cnc(C)cn3)C(C)C2)cc1 (configuration not stated),66.7
17,CC(C)CC(=O)N1C[C@@H]2CCN(c3ncccn3)C[C@@H]2C1,44.1
18,CCS(=O)(=O)NCc1nc(C)cc(N2CCOCC2)n1,65.2
19,CN(C)c1ccc(NC(=O)NCc2cccnc2N(C)C)cn1,17.5
20,CSc1ccc(-c2nc(CN3CCC(CN)C3)c(C)o2)cc1 (configuration not stated),-70.3
21,Cc1ccc(C(N)=O)c(N2C[C@H]3OC(=O)N(C4CCCC4)[C@H]3C2)n1,-14.1
22,Cc1nnc(N2CCCC3(CN(c4cccc(F)c4)CCO3)C2)o1 (configuration not stated),33
23,CCc1nc(Cn2c(=O)n(CC)c3ccccc32)no1,57.3
24,Cn1cccc1C(=O)N1CCn2cc(CNC(=O)CC3CC3)nc2C1,9.67
25,O=C(NCc1ccccc1)C1=NOC2(CCNC2)C1 (configuration not stated),24.5
